Unmarked numbers belong to inactive results. How the calls were made is not given here.

The test system of the test is Rolipram. Kind of test: selectivity profile across receptors and CYP450s – biochemical, Ricerca HitProfilingScreen, CYP450, set 2, selectivity assay for S1P4 agonist project, profiling panel (AID 540332). Particulars: at 30 µM; hits give high values.

With `COCCN=C1S/C(=C\c2cc(C)n(-c3ccc(F)cc3F)c2C)C(=O)N1C`, the inhibition is 15%.

Broadly, the inhibition is the share of the control response that was lost under treatment.

Source of the values: PubChem BioAssay AID540332 (The Scripps Research Institute Molecular Screening Center, 2011).
